Records with an inconclusive call do not appear. Entries that show only a call come without a potency. Activity calls are given as the source filed them. Calls come from the whole dose curve; as a rule, active = well fitted curve in the direction sought with a large enough effect; inconclusive = small, poorly fitted or top-dose-only effect, or another doubt; inactive = no such curve, though single readings can be large; an effect the other way counts as inactive or inconclusive.

Test system in the first test: not listed separately
Put plainly: Confirmatory screen NINDS Rhodamine qHTS for Zika virus inhibitors (AID 1347161).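 For activity change, negative = inhibition: purified Zika NS2B-NS3 protease with linked NS2B cofactor domain and Rhodamine110 peptide substrate.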 Note: nearly all actives have a fitted effect of over 60% in size. Note: potency is the fitted concentration of half-maximal effect. Conditions: purified enzyme assay, Rhodamine110 substrate fluorescence, 15 min; series mostly up to 114 µM. Summed up:
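Aprotinin served as in-plate control. Conditions: 25 nM linked NS2B-NS3, pH 8.0 Tris buffer, titrated compounds, 15 min preincubation and 15 min reaction with 1.5 microM Rhod110 substrate at room temperature.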
`CN(Cc1ccc(C(=O)O)cc1)c1ccc(OCc2c(-c3c(Cl)cccc3Cl)noc2C2CC2)nc1C(F)(F)F`: the Potency was 2.21 µM (active). The same measure, in the same setting: the value for `CS(=O)(=O)c1ccc(-c2cn3ccccc3n2)cc1` was “inactive”; that for `CN(CC(=O)N(Cc1ccc(C2CCCCC2)cc1)c1ccc(C(=O)O)cc1)S(=O)(=O)c1c(F)c(F)c(F)c(F)c1F` was 2.78 µM (active). On the same count and under the same terms, the value for `Cc1ccn(-c2cc(Cl)ccc2[C@@H](Oc2cc(-c3ccc(C[C@H](N)C(=O)O)cc3)nc(N)n2)C(F)(F)F)n1` was 24.8 µM (active).

A further test concerns Zika virus NS2B-NS3 protease (linked construct). Kind of test: 384 well plate NINDS Rhodamine confirmatory qHTS for Zika virus inhibitors (AID 1347164). For activity change, negative = inhibition: top concentration of the series differs between compounds.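 Note: fluorescence from protease cleavage of Ac-LKRR-rhodamine 110 substrate; nearly all actives have a fitted effect of over 65% in size.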 Note: potency is the fitted concentration of half-maximal effect. Particulars: rhodamine-110 peptide substrate fluorescence; series mostly up to 1 mM. Summed up:
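Fluorescence read at ex 485 nm/em 538 nm, 25 min after adding 10 microM Ac-LKRR-Rd substrate at room temperature in the dark; signal normalized to no-enzyme and no-inhibitor controls. Enzyme final 5, 30 or 60 nM; compounds, ~15 min preincubation.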
For orientation: Quantitative high-throughput screening tests each substance at several concentrations.
For the compound `CN(Cc1ccc(C(=O)O)cc1)c1ccc(OCc2c(-c3c(Cl)cccc3Cl)noc2C2CC2)nc1C(F)(F)F`, the Potency is 6.31 µM (active). Turning to `CN(CC(=O)N(Cc1ccc(C2CCCCC2)cc1)c1ccc(C(=O)O)cc1)S(=O)(=O)c1c(F)c(F)c(F)c(F)c1F`, the activity change, negative = inhibition is -179% [at 100 µM] (inactive). `Cc1ccn(-c2cc(Cl)ccc2[C@@H](Oc2cc(-c3ccc(C[C@H](N)C(=O)O)cc3)nc(N)n2)C(F)(F)F)n1`: the Potency was 28.2 µM (active).

Test system in a further test: not listed separately
Kind of test: Tertiary RLuc qRT-PCR qHTS assay for Zika virus inhibitors (AID 1347169). For activity change, negative = inhibition: top concentration of the series differs between compounds. Note: nearly all actives have a fitted effect of over 55% in size. Note: potency is the fitted concentration of half-maximal effect. Conditions: infected Vero cells, reporter luminescence, 48-72 h; series mostly up to 1.74 µM. A digest of the protocol:
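Luminescence read-out: live-cell Renilla luciferase substrate applied to infected Vero cells, signal measured after 1-1.5 hrs. Cells had received compound before ZIKV-RLuc (Cambodian strain, MOI 1-2) infection and were incubated 48-72 hrs at 37 degrees C.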
(In general: In qPCR the cycle at which signal appears reflects the starting amount.)
Turning to `CN(Cc1ccc(C(=O)O)cc1)c1ccc(OCc2c(-c3c(Cl)cccc3Cl)noc2C2CC2)nc1C(F)(F)F`, the Potency was 13.1 µM (active). Still for that read-out and setting: the value for `CS(=O)(=O)c1ccc(-c2cn3ccccc3n2)cc1` was “inactive”. With `CN(CC(=O)N(Cc1ccc(C2CCCCC2)cc1)c1ccc(C(=O)O)cc1)S(=O)(=O)c1c(F)c(F)c(F)c(F)c1F`, the Potency is 7.39 µM (active). The same measure, in the same setting: the value for `Cc1ccn(-c2cc(Cl)ccc2[C@@H](Oc2cc(-c3ccc(C[C@H](N)C(=O)O)cc3)nc(N)n2)C(F)(F)F)n1` was 20.8 µM (active).

Test system in another test: not listed separately
Kind of test: qHTS to identify inhibitors of the type 1 interferon - major histocompatibility complex class I in skeletal muscle: primary screen against the NCATS Mechanism Interrogation Plate v5.0 (MIPE) Libary (AID 1347411). Note: nearly all actives have a fitted effect of over 65% in size. Note: potency is the fitted concentration of half-maximal effect. Particulars: iHSKM cells + IFN-b, HiBiT-tagged MHC-I luminescence, 24 h; series mostly up to 45.8 µM. Summed up: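 Seed engineered human myoblasts (HLA-B HiBit) in medium without dexamethasone containing 4 ng/ml IFN-beta; after 1 hr add compound titrations (top 46 uM final). Incubate 24 hrs at 37 C, lyse 10 min with HiBiT reagent, read luminescence.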
`CNCCN(C)Cc1cn[nH]c1-c1ccc(OC2CC(OCCC3CCOCC3)C2)cc1` (stereo not drawn): the Potency entry was “inactive”.

Consider `N#C[C@@H]1C[C@@H]2C[C@@H]2N1C(=O)[C@@H](N)C12CC3CC(CC(O)(C3)C1)C2`, for which the Potency entry was “inactive”. The same measure, in the same setting: the figure for `COCCNCc1ccc(-c2cc3nccc(Oc4ccc(NC(=S)NC(=O)Cc5ccc(F)cc5)cc4F)c3s2)nc1` is 8.29 µM (active). The same measure, in the same setting: the entry for `Cc1cc(CS(=O)(=O)c2ccccc2)cc(OCc2ccc(CN3CCC[C@@H]3CO)cc2)c1` is “inactive”.

The target in the next test is Calcium and integrin-binding protein 1 (Homo sapiens) (UniProt Q99828). Put plainly: Primary qHTS for Identification of Calcium Integrin Binding Protein 1 (CIB1) Competitor (AID 1508620).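 Note: GST tagged CIB1 binding a fluorescein labelled alphaIIb integrin peptide tracer; top concentration of the series differs between compounds.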 Particulars: CIB1-GST / FITC-alphaIIb peptide fluorescence polarization; series mostly up to 114 µM. Summed up: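 CIB1-GST (1 uM final) and compound incubated 15 min at room temperature before adding FITC-alphaIIb peptide tracer (100 nM final). Competition for binding read by fluorescence polarization (ex 480, em 540) after another 15 min at room temperature.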
Calcium and integrin-binding protein 1 (Homo sapiens), sequence (Q99828 whole entry, looked up): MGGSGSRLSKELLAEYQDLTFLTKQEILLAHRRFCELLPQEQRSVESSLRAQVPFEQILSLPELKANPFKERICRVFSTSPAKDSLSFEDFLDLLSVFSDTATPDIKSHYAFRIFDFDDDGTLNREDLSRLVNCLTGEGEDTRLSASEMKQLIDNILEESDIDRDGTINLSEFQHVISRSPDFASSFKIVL
As for `CNCCN(C)Cc1cn[nH]c1-c1ccc(OC2CC(OCCC3CCOCC3)C2)cc1` (stereo not drawn), the result was inactive. For the compound `C[N+]1(C)[C@@H]2CC[C@H]1CC(OC(=O)C(O)c1ccccc1)C2` (stereo partly drawn), the outcome was inactive. On the same count and under the same terms, the value for `O=C(c1ccc(F)c(F)c1Nc1ccc(I)cc1F)N1CC(O)([C@@H]2CCCCN2)C1` was “inactive”.

For `CCNC(=O)[C@@H]1CCCN1C(=O)[C@H](CCCN=C(N)N)NC(=O)[C@H](CC(C)C)NC(=O)[C@@H](CC(C)C)NC(=O)[C@H](Cc1ccc(O)cc1)NC(=O)[C@H](CO)NC(=O)[C@H](Cc1c[nH]c2ccccc12)NC(=O)[C@H](Cc1cnc[nH]1)NC(=O)[C@@H]1CCC(=O)N1`, the result was inactive. On the same count and under the same terms, the entry for `Cn1c(NC[C@@H](N)Cc2ccccc2)nc(-c2ccncc2)c(-c2ccc3ccccc3c2)c1=O` is “inactive”; for `COc1ccc(NS(=O)(=O)c2sc3ccc(Cl)cc3c2C)cc1N1CCNCC1` it is “inactive”; for `CCCCc1nc(Cl)c(CO)n1Cc1ccc(-c2ccccc2-c2nnn[nH]2)cc1` it is “inactive”.

In the case of `CCC(=O)c1cc(-c2ccc(Cl)cc2)n(-c2ccc(S(N)(=O)=O)cc2)c1C`, the result was inactive. On the same count and under the same terms, the entry for `Cc1cc(C)c(NC(=O)N(Cc2ccc3c(c2)Cc2ccccc2-3)C2CCCCCC2)c(C)c1` is “inactive”. In the case of `Fc1ccccc1CNCc1ccc(-c2ccnc3[nH]ccc23)cc1`, the result was inactive. As to `CN(Cc1ccc(C(=O)O)cc1)c1ccc(OCc2c(-c3c(Cl)cccc3Cl)noc2C2CC2)nc1C(F)(F)F`, the outcome was inactive. Same read-out and setting: the value for `Cc1nc(C)c2c(n1)N(Cc1ccc(-c3ccccc3-c3nn[nH]n3)cc1)C(=O)CC2` was “inactive”; that for `N#C[C@@H]1C[C@@H]2C[C@@H]2N1C(=O)[C@@H](N)C12CC3CC(CC(O)(C3)C1)C2` was “inactive”. On the same count and under the same terms, the entry for `CCCCOc1ccc(-c2cncc(C(=O)NCc3cccnc3N3CCOCC3)c2)cc1Cl` is “inactive”. On the same count and under the same terms, the entry for `C=CC(=O)N1CCN(C(=O)c2cc(-c3cc(Cl)ccc3Cl)c(Cl)cc2OC)CC1` is “inactive”; for `C[C@@H](O[C@H]1OCCN(Cc2n[nH]nc2CN(C)C)[C@H]1c1ccc(F)cc1)c1cc(C(F)(F)F)cc(C(F)(F)F)c1` it is “inactive”; for `Cc1cc(CN)cc(C)c1NC(=O)c1ccc(-c2cc(Cl)ccc2Cl)o1` it is “inactive”. On to `CC(=O)N1CCN([C@H]2CCN(C(=O)N(C)[C@H](C)c3cc(C(F)(F)F)cc(C(F)(F)F)c3)[C@@H](c3ccc(F)cc3C)C2)CC1`, for which the result was inactive.

The values above are taken from PubChem BioAssay (NCATS).
